# What was measured:
# Experiment in all cases: DAPPL (digital affinity profiling via proximity ligation, sequencing); 10 mM Tris-HCl pH 7.5, 50 mM NaCl, 1 mM DTT, 4% glycerol, room temperature, 30 min; GST-TFs on glutathione beads, 16-mer random dsDNA library, 0.1% formaldehyde crosslink after washing; high values mean tight binding
# FLI1 = biological target: T1, FLI1 (Homo sapiens, UniProt Q01543 1-452); details: protein: recombinant; tags: N-terminal GST; dsDNA, one strand shown
# T1 sequence: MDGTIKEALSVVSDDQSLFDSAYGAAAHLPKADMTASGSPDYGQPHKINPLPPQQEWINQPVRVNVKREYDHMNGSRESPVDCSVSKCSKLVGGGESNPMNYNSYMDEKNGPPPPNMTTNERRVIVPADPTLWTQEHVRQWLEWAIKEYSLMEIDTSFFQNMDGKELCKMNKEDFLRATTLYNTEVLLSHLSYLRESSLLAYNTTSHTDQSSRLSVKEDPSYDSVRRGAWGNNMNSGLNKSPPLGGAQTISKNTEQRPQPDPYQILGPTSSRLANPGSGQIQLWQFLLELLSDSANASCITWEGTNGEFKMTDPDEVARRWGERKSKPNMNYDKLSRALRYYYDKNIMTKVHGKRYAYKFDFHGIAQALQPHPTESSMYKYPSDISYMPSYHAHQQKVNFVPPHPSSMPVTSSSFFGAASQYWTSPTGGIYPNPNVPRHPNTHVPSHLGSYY
# Method in brief: (§1)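 Human transcription factors carrying a GST fusion were produced in yeast, bound to glutathione beads, tagged with DNA barcodes and pooled together with a tag-only sample. Each pool was held with 200 nmole of a random double-stranded 16-mer DNA library in Tris/NaCl/DTT/glycerol buffer for 30 min at room temperature, then washed, crosslinked in 0.1% formaldehyde, proximity-ligated with BsaI/T4 ligase (1 h, 37 °C), PCR-amplified and sequenced on an Illumina NextSeq500. Binding signal is the read frequency of each hexamer for a given factor divided by its frequency in the tag-only sample.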
# ELK1 = biological target: T2, ELK1 (Homo sapiens, UniProt P19419 1-428); details: protein: recombinant; tags: N-terminal GST; dsDNA, one strand shown
# T2 sequence: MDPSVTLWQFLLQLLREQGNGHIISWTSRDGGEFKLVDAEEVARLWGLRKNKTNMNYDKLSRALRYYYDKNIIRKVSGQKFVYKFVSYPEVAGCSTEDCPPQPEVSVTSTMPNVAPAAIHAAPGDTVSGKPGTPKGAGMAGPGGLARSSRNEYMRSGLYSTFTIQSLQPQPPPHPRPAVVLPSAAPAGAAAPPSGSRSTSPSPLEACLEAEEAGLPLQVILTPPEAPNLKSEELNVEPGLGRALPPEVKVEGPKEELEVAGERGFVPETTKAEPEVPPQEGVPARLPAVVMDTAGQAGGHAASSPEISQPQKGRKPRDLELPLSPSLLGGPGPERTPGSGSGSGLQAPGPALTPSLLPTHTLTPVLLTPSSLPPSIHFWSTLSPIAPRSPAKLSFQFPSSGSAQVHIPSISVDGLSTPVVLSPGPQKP
# Method in brief: as §1
# GABPA = biological target: T3, GABPA (Homo sapiens, UniProt Q06546 1-454); details: protein: recombinant; tags: N-terminal GST; dsDNA, one strand shown
# T3 sequence: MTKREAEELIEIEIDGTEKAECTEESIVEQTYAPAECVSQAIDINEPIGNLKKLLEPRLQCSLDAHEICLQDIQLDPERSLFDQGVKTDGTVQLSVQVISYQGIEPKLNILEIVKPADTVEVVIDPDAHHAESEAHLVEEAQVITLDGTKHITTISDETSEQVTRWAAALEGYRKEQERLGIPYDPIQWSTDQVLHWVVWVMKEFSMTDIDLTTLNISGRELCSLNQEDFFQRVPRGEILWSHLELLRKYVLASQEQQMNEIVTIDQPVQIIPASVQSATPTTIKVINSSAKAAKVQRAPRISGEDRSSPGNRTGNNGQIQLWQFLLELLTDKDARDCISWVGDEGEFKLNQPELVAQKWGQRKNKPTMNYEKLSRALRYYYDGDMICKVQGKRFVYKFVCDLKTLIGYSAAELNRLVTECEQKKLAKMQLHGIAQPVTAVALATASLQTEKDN
# Method in brief: as §1
# ERG = biological target: T4, ERG (Homo sapiens, UniProt P11308 1-479); details: protein: recombinant; tags: N-terminal GST; dsDNA, one strand shown
# T4 sequence: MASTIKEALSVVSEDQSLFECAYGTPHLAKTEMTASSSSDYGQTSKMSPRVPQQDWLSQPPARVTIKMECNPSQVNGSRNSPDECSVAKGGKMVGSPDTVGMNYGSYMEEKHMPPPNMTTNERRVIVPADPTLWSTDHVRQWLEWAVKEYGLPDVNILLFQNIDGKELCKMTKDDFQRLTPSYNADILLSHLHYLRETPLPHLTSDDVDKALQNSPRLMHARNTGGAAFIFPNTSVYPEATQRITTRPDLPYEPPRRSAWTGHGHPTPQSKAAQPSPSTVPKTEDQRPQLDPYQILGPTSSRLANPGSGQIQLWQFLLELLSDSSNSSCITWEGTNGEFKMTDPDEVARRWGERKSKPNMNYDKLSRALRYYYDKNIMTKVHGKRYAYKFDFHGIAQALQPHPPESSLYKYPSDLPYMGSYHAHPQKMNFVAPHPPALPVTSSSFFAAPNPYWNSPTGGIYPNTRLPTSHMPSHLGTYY
# Method in brief: as §1
# ELF1 = ELF1 (Homo sapiens, UniProt P32519 1-619); details: protein: recombinant; tags: N-terminal GST; dsDNA, one strand shown
# Method in brief: as §1
# EHF = biological target: T5, EHF (Homo sapiens, UniProt Q9NZC4 1-300); details: protein: recombinant; tags: N-terminal GST; dsDNA, one strand shown
# T5 sequence: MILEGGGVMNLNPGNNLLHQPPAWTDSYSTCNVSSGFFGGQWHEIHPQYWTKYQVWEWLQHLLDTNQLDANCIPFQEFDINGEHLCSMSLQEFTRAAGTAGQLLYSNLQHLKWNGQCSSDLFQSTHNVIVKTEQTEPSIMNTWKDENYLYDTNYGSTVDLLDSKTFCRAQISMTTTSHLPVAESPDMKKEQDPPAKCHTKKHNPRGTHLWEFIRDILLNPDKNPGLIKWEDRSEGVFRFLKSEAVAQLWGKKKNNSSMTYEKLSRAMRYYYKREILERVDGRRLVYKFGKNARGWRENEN
# Method in brief: as §1
# SPI1 = SPI1 (Homo sapiens, UniProt P17947 1-270); details: protein: recombinant; tags: N-terminal GST; dsDNA, one strand shown
# Method in brief: as §1
# SPIB = SPIB (Homo sapiens, UniProt Q01892 1-262); details: protein: recombinant; tags: N-terminal GST; dsDNA, one strand shown
# Method in brief: as §1
# ELK3 = biological target: T6, ELK3 (Homo sapiens, UniProt P41970 1-407); details: protein: recombinant; tags: N-terminal GST; dsDNA, one strand shown
# T6 sequence: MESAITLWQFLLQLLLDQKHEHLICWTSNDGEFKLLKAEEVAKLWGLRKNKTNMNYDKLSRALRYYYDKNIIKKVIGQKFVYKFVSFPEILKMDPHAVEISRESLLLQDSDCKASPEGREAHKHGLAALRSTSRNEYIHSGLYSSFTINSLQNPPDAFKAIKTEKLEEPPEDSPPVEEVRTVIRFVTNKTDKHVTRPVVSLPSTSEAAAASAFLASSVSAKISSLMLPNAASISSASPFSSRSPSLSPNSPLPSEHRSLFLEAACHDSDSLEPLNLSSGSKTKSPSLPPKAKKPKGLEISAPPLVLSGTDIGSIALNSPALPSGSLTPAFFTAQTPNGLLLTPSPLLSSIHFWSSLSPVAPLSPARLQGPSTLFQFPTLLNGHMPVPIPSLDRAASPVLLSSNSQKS
# Method in brief: as §1
# FEV = biological target: T7, FEV (Homo sapiens, UniProt Q99581 1-238); details: protein: recombinant; tags: N-terminal GST; dsDNA, one strand shown
# T7 sequence: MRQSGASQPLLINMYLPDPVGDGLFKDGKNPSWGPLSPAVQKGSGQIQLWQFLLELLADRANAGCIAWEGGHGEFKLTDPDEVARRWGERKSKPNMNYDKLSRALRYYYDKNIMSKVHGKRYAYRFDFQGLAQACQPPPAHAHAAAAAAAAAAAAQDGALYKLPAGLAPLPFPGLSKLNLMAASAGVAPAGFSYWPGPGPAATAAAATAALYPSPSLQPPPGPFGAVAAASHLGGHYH
# Method in brief: as §1
# ETV5 = ETV5 (Homo sapiens, UniProt P41161 1-510); details: protein: recombinant; tags: N-terminal GST; dsDNA, one strand shown
# Method in brief: as §1
# HSF1 = HSF1 (Homo sapiens, UniProt Q00613 1-529); details: protein: recombinant; tags: N-terminal GST; chain copies: 3; dsDNA, one strand shown
# Method in brief: as §1
# SPIC = biological target: T8, SPIC (Homo sapiens, UniProt Q8N5J4 1-248); details: protein: recombinant; tags: N-terminal GST; dsDNA, one strand shown
# T8 sequence: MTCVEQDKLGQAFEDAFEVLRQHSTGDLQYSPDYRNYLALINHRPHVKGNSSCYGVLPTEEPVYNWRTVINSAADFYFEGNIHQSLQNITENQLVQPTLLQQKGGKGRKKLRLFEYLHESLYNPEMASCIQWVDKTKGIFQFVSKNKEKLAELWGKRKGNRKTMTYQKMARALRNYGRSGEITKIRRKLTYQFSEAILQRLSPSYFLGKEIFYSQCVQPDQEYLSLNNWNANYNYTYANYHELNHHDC
# Method in brief: as §1
# ELF4 = ELF4 (Homo sapiens, UniProt Q99607 1-663); details: protein: recombinant; tags: N-terminal GST; dsDNA, one strand shown
# Method in brief: as §1
# ELK4 = biological target: T9, ELK4 (Homo sapiens, UniProt P28324-2 1-405); details: protein: recombinant; tags: N-terminal GST; dsDNA, one strand shown
# T9 sequence: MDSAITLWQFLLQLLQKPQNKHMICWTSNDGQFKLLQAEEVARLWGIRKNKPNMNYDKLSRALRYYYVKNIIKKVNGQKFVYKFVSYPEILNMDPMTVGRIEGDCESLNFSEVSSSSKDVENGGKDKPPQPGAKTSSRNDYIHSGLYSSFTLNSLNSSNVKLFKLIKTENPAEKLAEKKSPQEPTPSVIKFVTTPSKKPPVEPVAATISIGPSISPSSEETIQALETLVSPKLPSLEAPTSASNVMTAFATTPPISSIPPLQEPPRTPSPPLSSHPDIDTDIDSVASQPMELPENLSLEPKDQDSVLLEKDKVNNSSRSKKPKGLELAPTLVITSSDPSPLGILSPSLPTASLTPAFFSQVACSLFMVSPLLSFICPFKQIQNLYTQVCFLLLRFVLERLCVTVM
# Method in brief: as §1
# ETV2 = biological target: T10, ETV2 (Homo sapiens, UniProt O00321 1-342); details: protein: recombinant; tags: N-terminal GST; dsDNA, one strand shown
# T10 sequence: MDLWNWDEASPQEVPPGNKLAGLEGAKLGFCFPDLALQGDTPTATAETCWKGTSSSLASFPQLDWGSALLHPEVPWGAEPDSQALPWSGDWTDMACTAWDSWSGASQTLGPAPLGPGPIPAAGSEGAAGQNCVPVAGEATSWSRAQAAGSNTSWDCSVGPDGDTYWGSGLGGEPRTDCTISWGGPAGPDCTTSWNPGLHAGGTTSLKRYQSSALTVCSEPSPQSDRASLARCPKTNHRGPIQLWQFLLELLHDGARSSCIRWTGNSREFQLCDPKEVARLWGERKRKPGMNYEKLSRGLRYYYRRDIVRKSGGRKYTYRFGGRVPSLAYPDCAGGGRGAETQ
# Method in brief: as §1
# ELF3 = biological target: T11, ELF3 (Homo sapiens, UniProt P78545 1-371); details: protein: recombinant; tags: N-terminal GST; dsDNA, one strand shown
# T11 sequence: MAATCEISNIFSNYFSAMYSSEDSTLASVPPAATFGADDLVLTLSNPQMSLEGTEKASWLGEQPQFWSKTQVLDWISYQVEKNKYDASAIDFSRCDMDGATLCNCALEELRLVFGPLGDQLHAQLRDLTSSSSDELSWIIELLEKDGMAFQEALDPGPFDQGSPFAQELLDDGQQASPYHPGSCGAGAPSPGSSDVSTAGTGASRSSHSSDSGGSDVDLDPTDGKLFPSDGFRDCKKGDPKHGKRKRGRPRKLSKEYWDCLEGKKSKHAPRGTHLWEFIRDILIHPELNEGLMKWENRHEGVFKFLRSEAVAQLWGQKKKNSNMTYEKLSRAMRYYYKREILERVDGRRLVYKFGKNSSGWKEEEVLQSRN
# Method in brief: as §1
# CRX = CRX (Homo sapiens, UniProt O43186 1-299); details: protein: recombinant; tags: N-terminal GST; dsDNA, one strand shown
# Method in brief: as §1
# ETV1 = ETV1 (Homo sapiens, UniProt P50549 1-477); details: protein: recombinant; tags: N-terminal GST; dsDNA, one strand shown
# Method in brief: as §1
# Sequence of ELF4 (Q99607 whole entry): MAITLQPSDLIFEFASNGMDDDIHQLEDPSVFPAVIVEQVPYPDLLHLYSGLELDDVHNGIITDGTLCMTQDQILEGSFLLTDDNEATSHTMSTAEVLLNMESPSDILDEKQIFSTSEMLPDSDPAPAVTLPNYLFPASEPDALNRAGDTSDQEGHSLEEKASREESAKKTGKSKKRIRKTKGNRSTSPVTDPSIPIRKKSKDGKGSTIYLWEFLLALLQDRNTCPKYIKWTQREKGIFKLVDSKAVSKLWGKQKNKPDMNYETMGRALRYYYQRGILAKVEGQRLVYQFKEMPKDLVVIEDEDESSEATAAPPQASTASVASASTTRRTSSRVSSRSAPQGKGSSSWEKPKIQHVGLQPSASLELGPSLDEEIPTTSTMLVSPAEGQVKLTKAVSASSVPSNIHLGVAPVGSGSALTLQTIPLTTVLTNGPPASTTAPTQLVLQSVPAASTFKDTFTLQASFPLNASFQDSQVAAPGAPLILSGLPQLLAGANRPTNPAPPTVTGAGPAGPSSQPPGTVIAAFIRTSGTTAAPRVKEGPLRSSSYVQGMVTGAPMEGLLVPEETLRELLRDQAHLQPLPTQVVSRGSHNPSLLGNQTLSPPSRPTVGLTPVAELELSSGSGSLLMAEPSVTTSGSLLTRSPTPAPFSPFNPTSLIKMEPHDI
# Sequence of ELF1 (P32519 whole entry): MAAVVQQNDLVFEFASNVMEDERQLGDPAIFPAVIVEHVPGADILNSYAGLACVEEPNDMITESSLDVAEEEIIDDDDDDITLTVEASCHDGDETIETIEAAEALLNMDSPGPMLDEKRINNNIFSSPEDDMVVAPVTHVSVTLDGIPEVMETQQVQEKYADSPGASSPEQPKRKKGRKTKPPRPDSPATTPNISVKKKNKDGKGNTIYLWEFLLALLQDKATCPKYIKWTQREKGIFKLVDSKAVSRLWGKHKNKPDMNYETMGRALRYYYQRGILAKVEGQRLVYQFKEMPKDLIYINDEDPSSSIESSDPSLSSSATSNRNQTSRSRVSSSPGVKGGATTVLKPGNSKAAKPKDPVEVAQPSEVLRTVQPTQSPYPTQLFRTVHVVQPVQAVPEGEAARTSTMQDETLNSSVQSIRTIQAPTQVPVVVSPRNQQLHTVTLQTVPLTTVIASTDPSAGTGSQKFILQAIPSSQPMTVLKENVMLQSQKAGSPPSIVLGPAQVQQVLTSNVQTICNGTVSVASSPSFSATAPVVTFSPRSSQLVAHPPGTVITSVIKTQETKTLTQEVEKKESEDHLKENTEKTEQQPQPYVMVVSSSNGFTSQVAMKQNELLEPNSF
# Sequence of HSF1 (Q00613 whole entry): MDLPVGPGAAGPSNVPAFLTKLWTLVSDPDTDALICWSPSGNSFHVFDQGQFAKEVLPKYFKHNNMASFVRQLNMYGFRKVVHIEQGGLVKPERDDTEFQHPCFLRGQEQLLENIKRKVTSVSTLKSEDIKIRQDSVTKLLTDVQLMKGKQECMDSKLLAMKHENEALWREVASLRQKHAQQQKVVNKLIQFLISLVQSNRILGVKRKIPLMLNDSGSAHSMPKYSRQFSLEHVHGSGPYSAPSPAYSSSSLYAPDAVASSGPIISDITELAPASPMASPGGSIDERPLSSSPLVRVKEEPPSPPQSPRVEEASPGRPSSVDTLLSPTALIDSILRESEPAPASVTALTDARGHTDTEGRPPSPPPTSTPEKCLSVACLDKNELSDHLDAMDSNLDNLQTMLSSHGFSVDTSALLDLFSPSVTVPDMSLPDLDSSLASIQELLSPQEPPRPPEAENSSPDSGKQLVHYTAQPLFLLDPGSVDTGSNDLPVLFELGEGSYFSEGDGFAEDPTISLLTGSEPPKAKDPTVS
# Sequence of SPIB (Q01892 whole entry): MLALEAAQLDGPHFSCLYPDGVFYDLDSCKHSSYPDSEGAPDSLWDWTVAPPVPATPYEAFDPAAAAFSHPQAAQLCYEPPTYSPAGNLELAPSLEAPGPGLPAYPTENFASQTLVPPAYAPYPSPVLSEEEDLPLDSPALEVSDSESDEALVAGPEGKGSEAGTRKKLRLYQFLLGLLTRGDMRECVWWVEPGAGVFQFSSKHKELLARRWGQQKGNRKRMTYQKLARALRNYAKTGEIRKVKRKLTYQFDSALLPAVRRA
# Sequence of ETV5 (P41161 whole entry): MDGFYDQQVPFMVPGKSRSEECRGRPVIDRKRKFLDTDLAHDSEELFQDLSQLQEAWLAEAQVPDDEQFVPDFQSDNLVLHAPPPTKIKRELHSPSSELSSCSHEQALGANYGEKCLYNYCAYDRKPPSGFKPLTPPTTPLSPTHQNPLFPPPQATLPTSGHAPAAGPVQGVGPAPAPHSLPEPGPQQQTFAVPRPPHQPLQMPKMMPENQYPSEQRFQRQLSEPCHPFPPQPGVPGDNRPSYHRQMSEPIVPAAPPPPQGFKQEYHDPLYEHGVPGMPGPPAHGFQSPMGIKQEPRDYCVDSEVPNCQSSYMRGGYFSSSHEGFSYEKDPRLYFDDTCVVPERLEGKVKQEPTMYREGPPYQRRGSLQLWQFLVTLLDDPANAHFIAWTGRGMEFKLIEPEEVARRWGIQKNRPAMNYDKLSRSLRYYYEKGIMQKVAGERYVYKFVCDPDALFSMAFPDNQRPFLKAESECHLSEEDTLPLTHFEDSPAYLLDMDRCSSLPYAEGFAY
# Sequence of CRX (O43186 whole entry): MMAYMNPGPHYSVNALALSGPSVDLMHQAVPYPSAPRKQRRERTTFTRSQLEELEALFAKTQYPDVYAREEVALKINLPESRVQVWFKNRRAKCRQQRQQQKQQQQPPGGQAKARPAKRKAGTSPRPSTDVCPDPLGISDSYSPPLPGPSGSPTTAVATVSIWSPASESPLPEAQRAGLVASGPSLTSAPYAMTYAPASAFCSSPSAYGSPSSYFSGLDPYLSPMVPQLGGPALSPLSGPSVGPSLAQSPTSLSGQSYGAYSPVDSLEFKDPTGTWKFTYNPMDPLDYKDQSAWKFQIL
# Sequence of ETV1 (P50549 whole entry): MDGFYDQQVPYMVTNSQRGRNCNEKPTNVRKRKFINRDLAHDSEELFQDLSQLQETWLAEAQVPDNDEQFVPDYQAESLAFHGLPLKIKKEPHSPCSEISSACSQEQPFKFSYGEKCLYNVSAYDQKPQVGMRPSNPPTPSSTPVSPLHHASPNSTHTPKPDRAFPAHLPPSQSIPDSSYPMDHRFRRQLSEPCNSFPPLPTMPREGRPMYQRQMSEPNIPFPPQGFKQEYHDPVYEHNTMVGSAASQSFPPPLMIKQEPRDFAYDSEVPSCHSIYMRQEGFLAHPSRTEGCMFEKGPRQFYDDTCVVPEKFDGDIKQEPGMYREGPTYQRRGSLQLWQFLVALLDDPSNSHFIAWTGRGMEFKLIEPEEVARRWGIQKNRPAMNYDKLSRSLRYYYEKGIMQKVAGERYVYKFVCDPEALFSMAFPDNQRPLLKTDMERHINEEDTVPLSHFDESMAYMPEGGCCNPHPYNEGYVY
sequence,measurement,setting,value
TTTGAA,binding signal,FLI1,"1.22 fold enrichment (6-mer frequency, TF over GST control)"
same,binding signal,ELK1,"1.09 fold enrichment (6-mer frequency, TF over GST control)"
same,binding signal,GABPA,"1.2 fold enrichment (6-mer frequency, TF over GST control)"
same,binding signal,ERG,"1.21 fold enrichment (6-mer frequency, TF over GST control)"
same,binding signal,ELF1,"1.23 fold enrichment (6-mer frequency, TF over GST control)"
same,binding signal,EHF,"1.24 fold enrichment (6-mer frequency, TF over GST control)"
same,binding signal,SPI1,"1.2 fold enrichment (6-mer frequency, TF over GST control)"
same,binding signal,SPIB,"1.2 fold enrichment (6-mer frequency, TF over GST control)"
same,binding signal,ELK3,"1.17 fold enrichment (6-mer frequency, TF over GST control)"
same,binding signal,FEV,"1.13 fold enrichment (6-mer frequency, TF over GST control)"
same,binding signal,ETV5,"1.26 fold enrichment (6-mer frequency, TF over GST control)"
same,binding signal,HSF1,"1.24 fold enrichment (6-mer frequency, TF over GST control)"
same,binding signal,SPIC,"1.24 fold enrichment (6-mer frequency, TF over GST control)"
same,binding signal,ELF4,"1.32 fold enrichment (6-mer frequency, TF over GST control)"
same,binding signal,ELK4,"1.34 fold enrichment (6-mer frequency, TF over GST control)"
same,binding signal,ETV2,"1.38 fold enrichment (6-mer frequency, TF over GST control)"
same,binding signal,ELF3,"1.3 fold enrichment (6-mer frequency, TF over GST control)"
same,binding signal,CRX,"1.28 fold enrichment (6-mer frequency, TF over GST control)"
same,binding signal,ETV1,"1.19 fold enrichment (6-mer frequency, TF over GST control)"

# Source: publication PMC7862700, “An all-to-all approach to the identification of sequence-specific readers for epigenetic DNA modifications on cytosine”
